Measured values reported in PubChem BioAssay (NCI).
This is part of a sample that, as a whole, favours compounds with a hit. Of some 79,000 tested, about 15% had one in any assay. The source made the active and inactive calls. Cut-off read from the data, not from the text of the source: active = growth inhibition above about 70%; inactive = the rest.

How the values were obtained:
[1] = NCI Yeast Anticancer Drug Screen. Data for the rad50 strain (AID 155);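 note: 0% = growth of vehicle-only cultures of the same strain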; conditions: S. cerevisiae rad50 strain growth inhibition; at 50.0 µM; active compounds read high
Outline: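 Compounds were tested on a yeast strain with an engineered DNA damage repair alteration; the reported value is growth inhibition normalised to vehicle treatment.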

[2] = NCI Yeast Anticancer Drug Screen. Data for the mec2-1 strain (AID 157); conditions: S. cerevisiae mec2-1 strain, at 50.0 µM, active compounds read high
Outline: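 Readout is yeast growth inhibition, normalised to vehicle-treated controls, in the mec2-1 strain exposed to compound.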

[3] = NCI Yeast Anticancer Drug Screen. Data for the sgs1 mgt1 strain (AID 161);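 note: 0% = growth of cultures given vehicle only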; conditions: S. cerevisiae sgs1 mgt1 strain, at 50.0 µM, active compounds read high
Outline: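 Growth of a repair-deficient yeast mutant was monitored after compound treatment and expressed as inhibition relative to vehicle-treated cultures.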

[4] = NCI Yeast Anticancer Drug Screen. Data for the cln2 rad14 strain (AID 165);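 note: 0% = growth equal to vehicle treated cultures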; conditions: S. cerevisiae cln2 rad14 strain, at 50.0 µM, active compounds read high
Outline: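 Relative to vehicle controls, growth inhibition of compound-treated cln2 rad14 yeast was recorded.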

[5] = NCI Yeast Anticancer Drug Screen. Data for the bub3 strain (AID 167); conditions: S. cerevisiae bub3 mutant strain, at 50.0 µM, active compounds read high
Outline: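 Growth of a checkpoint-deficient yeast mutant is measured after compound exposure. Values represent inhibition relative to vehicle.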

[6] = NCI Yeast Anticancer Drug Screen. Data for the mlh1 rad18 strain (AID 175); conditions: S. cerevisiae mlh1 rad18 strain growth inhibition; at 50.0 µM; active compounds read high
Outline: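 Test agents were incubated with a yeast strain of defined genotype (DNA damage repair defect). Inhibition of growth was derived by comparison with vehicle-exposed cultures.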

Measured: growth inhibition

O=Cc1[nH]c(=S)[nH]c(=O)c1Cc1cccc(Cl)c1
active: [3] 83.2% | [5] 77.5% | [6] 83.2%
inactive: [1] 63.9% | [2] 35.2% | [4] 56.2%

CCOC(=O)NC(OCCN(C)C)(C(F)(F)F)C(F)(F)F
inactive: [1] -32.4% | [2] 25.9% | [3] -53.5% | [4] 3.3% | [5] -4.15% | [6] 31.1%

C/C(=N\NC(=S)NC(C)C)c1nc2ncccc2[nH]1
inactive: [1] -14.5% | [2] -17.6% | [3] -56.6% | [4] -28.8% | [5] 17.5% | [6] -25.8%

CCOC(=O)C1C(c2ccc(Br)cc2)N(Cc2ccccc2)C(c2ccc(Br)cc2)C(C(=O)OC)S1(=O)=O (configuration not stated)
inactive: [1] -42.2% | [2] -49.5% | [3] -16.6% | [4] -25.1% | [5] -21.4% | [6] -22.1%

C=C1C(=O)O[C@@H]2/C=C(/C)[C@@H](OC(C)=O)C[C@@H](O)/C(C)=C\[C@@H](OC(=O)[C@]3(C)O[C@@H]3C)[C@@H]12
inactive: [1] 11.3% | [2] -0.85% | [3] 16.2% | [4] 20.5% | [5] 13.4% | [6] -63.6%

CCCc1c(OC(=O)c2ccc([N+](=O)[O-])cc2)cccc1OC(=O)c1ccc([N+](=O)[O-])cc1
inactive: [1] 20.1% | [2] 1.1% | [3] 12.8% | [4] 18.1% | [5] -3.95% | [6] 7.55%

CC(=O)N/C(=C/c1ccccc1)C(=O)NC(C)(C)C
inactive: [1] -13.1% | [2] -6.15% | [3] -9.85% | [4] -4.25% | [5] 1.2% | [6] 0.05%

COC(=O)c1nnn(-c2ccc(C)c(C)c2)c1C(=O)c1ccccc1
inactive: [1] -2.7% | [2] -2.5% | [3] -15.2% | [4] 16.5% | [5] -8.25% | [6] 29.1%

Cc1onc2c1c(=O)n(C)c(=O)n2C
inactive: [1] -6.25% | [2] -1.95% | [3] -3.55% | [4] -20.1% | [5] -7.45% | [6] -2.25%

CCOC(=O)NN(C(=O)OCC)C(C(=O)C1CCCCC1)N(NC(=O)OCC)C(=O)OCC
inactive: [1] 21.4% | [2] -21.6% | [3] 18.9% | [4] 11.2% | [5] -3.55% | [6] -8.4%

O=c1[nH]nnc2ccccc12
inactive: [1] 2.85% | [2] 4.8% | [3] 1.85% | [4] 4.55% | [5] 17.9% | [6] -0.55%

C=CCn1c(=O)cc[nH]c1=S
inactive: [1] -11.6% | [2] -13.2% | [3] -24.7% | [4] 3.4% | [5] -1.05% | [6] -21.2%

CC1CCCC2(CN=C(Nc3ccccc3)O2)C1 (configuration not stated)
inactive: [1] -13.7% | [2] -8.45% | [3] -7.05% | [4] -75% | [5] -10.1% | [6] -6.15%

COc1cc(/C=C/c2ccc(/C=C/c3cc(OC)c(OC)c(OC)c3)cc2)cc(OC)c1OC
inactive: [1] 11.2% | [2] -5.65% | [3] -29.9% | [4] 1.8% | [5] -8.75% | [6] -9.9%

Cc1ccccc1[B-]12OCC[N+]1(CNC(=O)c1ccccc1O)CCO2 (configuration not stated)
inactive: [1] 26% | [2] -2.1% | [3] 3.5% | [4] 16.6% | [5] 1.35% | [6] 8.5%

Cc1cc2c(cc1Cl)S(=O)(=O)OC(c1ccc([N+](=O)[O-])cc1)=N2
inactive: [1] -3.25% | [2] -4.3% | [3] -0.1% | [4] 0.45% | [5] 19.1% | [6] -10.3%

Cc1ccc(C(C(=O)O)C(Cl)(Cl)Cl)cc1 (configuration not stated)
inactive: [1] 6.7% | [2] -11% | [3] -0.75% | [4] 0.7% | [5] -6.45% | [6] 4.65%

O=C(O)c1ccc(O)c(C(=O)O)c1
inactive: [1] 12% | [2] 11% | [3] 20.6% | [4] -14.7% | [5] -6.15% | [6] 16.8%

CCCCNCC(=O)Nc1ccc(C(=O)OC(C)C)cc1
inactive: [1] -1.9% | [2] -18.1% | [3] -5.95% | [4] -35.3% | [5] 10.8% | [6] -1.75%

CC(C)(N)COCOCC(C)(C)N
inactive: [1] 6.8% | [2] -5.35% | [3] -1.15% | [4] 2.4% | [5] 5.8% | [6] 0%

O=C1CCC(c2ccccc2)C(O)(C(=O)O)C1 (configuration not stated)
inactive: [1] 6.45% | [2] -8.1% | [3] -13.9% | [4] -5.1% | [5] -14.3% | [6] -24.9%

NCC(O)COCc1ccccc1 (configuration not stated)
inactive: [1] -16.1% | [2] -24.4% | [3] -1.65% | [4] -28.1% | [5] -1.6% | [6] -0.35%

NS(=O)(=O)c1ccc2cc(S(N)(=O)=O)ccc2c1
inactive: [1] 19.1% | [2] 13.5% | [3] 22.4% | [4] 15.5% | [5] 23.1% | [6] 25.8%

COc1c2ccoc2c(OC)c2oc(=O)ccc12
inactive: [1] 13.3% | [2] -23.6% | [3] 11.7% | [4] 17.2% | [5] -4% | [6] -2.45%

CC(NC(=O)NC(C)(C)C)c1ccccc1 (configuration not stated)
inactive: [1] 3.05% | [2] -12.9% | [3] -5.05% | [4] -37% | [5] 5.2% | [6] 4.1%

CC(=O)Nc1ccccc1Sc1ccccc1
inactive: [1] -6.5% | [2] -17.1% | [3] 4.35% | [4] 15.1% | [5] 4.6% | [6] -20.9%

O=C1c2ccccc2-c2oc(=O)c3ccccc3c21
inactive: [1] -19.9% | [2] -1.5% | [3] -6.05% | [4] -17.2% | [5] 2.2% | [6] -15.9%

Nc1cccc(CC(N)C(=O)O)c1 (configuration not stated)
inactive: [1] -1.95% | [2] -5.55% | [3] -8.7% | [4] -44.1% | [5] -4.5% | [6] 1.7%

Cc1cc(=O)c2c(F)ccc(F)c2[nH]1
inactive: [1] 0% | [2] 4.5% | [3] 13.9% | [4] -36.4% | [5] -7.85% | [6] 12.7%

O=C(O)c1ccc([N+](=O)[O-])cc1C(=O)c1cccs1
inactive: [1] 0.7% | [2] -7.75% | [3] 4.6% | [4] -2.35% | [5] 5.6% | [6] -0.05%

O=C(/C=C/c1ccccc1)c1cccc([N+](=O)[O-])c1
inactive: [1] 26% | [2] 14.6% | [3] 21.4% | [4] 54.9% | [5] 41.9% | [6] 4.4%

COc1c(C(=O)/C(=N/Nc2cccc(Cl)c2)C(C)=O)c(O)c(OC)c2occc12
inactive: [1] -5.15% | [2] -8% | [3] -6.6% | [4] -8.5% | [5] 8.2% | [6] 7.65%

O=C(NCCc1ccccc1Br)c1ccccc1
inactive: [1] 8.25% | [2] -26.6% | [3] -5.95% | [4] 18.8% | [5] 28.7% | [6] -6.35%

Cc1c(C(=O)O)[nH]c(=O)[nH]c1=O
inactive: [1] 9.1% | [2] -20.4% | [3] 2.2% | [4] 11.5% | [5] -0.35% | [6] -12.1%

COc1cc(NS(=O)(=O)c2ccccc2)c2nc3ccc(Cl)cc3nc2c1
inactive: [1] 3.6% | [2] -8.4% | [3] -25.1% | [4] 3.3% | [5] -7.25% | [6] 12.3%

CC(C)(C)NNC(=O)/C(=C/c1ccc([N+](=O)[O-])cc1)NC(=O)c1ccccc1
inactive: [1] 11.6% | [2] -17.3% | [3] -8.5% | [4] 5.2% | [5] -6.2% | [6] -15.7%

CN(C(=O)c1ccc(Cl)cc1)C(=S)N1CCN(c2ccccn2)CC1
inactive: [1] -66% | [2] -33.8% | [3] -36.6% | [4] -3.7% | [5] -13.9% | [6] -43.5%
